# From PubChem
# An excerpt weighted towards active compounds, which were near 7.5% of everything screened.
# RORg inh – blocks mouse ROR gamma transcriptional activity | P51450 | Drosophila S2 Gal4-RORgamma UAS-luciferase reporter, 20 h | Potency, µM (titrated, usually from 53.6 µM), most hits filed as inhibitors | 310,000 compounds, 5.4% hits | AID 2551; note: nearly all actives have a fitted effect of over 60% in size
#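 Luciferase reporter read in Schneider cells carrying Gal4-RORγ (mouse) and UAS-Photinus luciferase; cells given compound 1 h before 700 uM copper sulfate induction, then incubated 20 h at ambient temperature.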
# B2AR arrestin – beta2AR (human) beta-arrestin recruitment activity; P07550; beta-arrestin recruitment to beta2AR, cell-based reporter; Potency, µM (top dose mostly 46.1 µM), usual class: activators; 330,000 compounds, 0.02% hits; note: nearly all actives have a fitted effect of over 65% in size
# VP16 counter – inhibits Gal4-VP16 luciferase reporter, ROR gamma counter-screen; Drosophila S2 Gal4-VP16 UAS-luciferase, luminescence, 20 h; Potency, µM (top dose mostly 53.6 µM), actives largely listed as inhibitors; 310,000 compounds, 3.5% hits; AID 2546;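 note: Gal4-VP16 expression switched on by copper sulfate through the metallothionein promoter; nearly all actives have a fitted effect of over 50% in size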
# ELG1 DNA repair – blocks ELG1-dependent DNA repair in HEK293T cells. 330,000 compounds, 2.3% hits. HEK293T ELG1-luciferase reporter, luminescence, 16 h; DNA damage induced by 5-fluorouridine. Potency, µM (titrated, usually from 46.1 µM), most hits filed as inhibitors; note: nearly all actives have a fitted effect of over 55% in size
#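 Quantitative HTS, concentration-response format. 2,000 cells/well co-treated with 5-fluorouridine and compound, 16 hr in 5% CO2 at 37 °C; ONE-Glo luminescence read after 30 min.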
# TSHR antag – antagonists of human thyroid stimulating hormone receptor; P16473; TSHR-expressing cells, TSH-stimulated cAMP HTRF, 2 h; stronger effect = lower value; activity change, negative = inhibition, % at 11.5 µM; 330,000 compounds, 0.2% hits; AID 504810;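 active = activity change below a set negative limit, meaning inhibition stronger than a set level, cut at about -70% in these data; inconclusive = activity change between two set negative limits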
# Target sequence (P16473 whole entry, looked up): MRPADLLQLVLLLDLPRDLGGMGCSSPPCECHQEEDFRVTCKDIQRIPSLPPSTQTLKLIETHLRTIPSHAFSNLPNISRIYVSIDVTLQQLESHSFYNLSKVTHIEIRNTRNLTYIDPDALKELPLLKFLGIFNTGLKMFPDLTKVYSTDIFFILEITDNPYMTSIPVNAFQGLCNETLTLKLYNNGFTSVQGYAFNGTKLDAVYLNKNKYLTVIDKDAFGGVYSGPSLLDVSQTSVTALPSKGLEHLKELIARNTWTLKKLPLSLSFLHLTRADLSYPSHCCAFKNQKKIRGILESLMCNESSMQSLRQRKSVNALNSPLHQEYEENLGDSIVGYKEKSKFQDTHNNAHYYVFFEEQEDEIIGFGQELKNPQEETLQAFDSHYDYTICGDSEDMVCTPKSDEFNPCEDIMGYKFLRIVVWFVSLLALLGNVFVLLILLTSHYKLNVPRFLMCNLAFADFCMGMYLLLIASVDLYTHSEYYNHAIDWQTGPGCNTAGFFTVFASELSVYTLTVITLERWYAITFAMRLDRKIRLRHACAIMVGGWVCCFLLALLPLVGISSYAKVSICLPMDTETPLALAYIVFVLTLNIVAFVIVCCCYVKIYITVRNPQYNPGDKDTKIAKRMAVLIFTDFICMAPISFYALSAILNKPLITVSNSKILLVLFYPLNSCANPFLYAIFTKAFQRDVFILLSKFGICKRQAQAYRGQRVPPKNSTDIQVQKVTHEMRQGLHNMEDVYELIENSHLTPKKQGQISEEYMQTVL
#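 Competitive HTRF cAMP read-out (cryptate anti-cAMP antibody, cAMP-d2; 30 min, room temperature) in freshly harvested TSHR cells. Compounds added before TSH at EC80 (4nM final), followed by 2 hours' incubation at 37 deg C.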
# Hits are given with their value; n = inactive; u = inconclusive; x = no result shown; [ ] = remark or other dose. Unless noted, calls come from the whole dose curve; as a rule, active = well fitted curve in the direction sought with a large enough effect; inconclusive = small, poorly fitted or top-dose-only effect, or another doubt; inactive = no such curve, though single readings can be large; an effect the other way counts as inactive or inconclusive.
SMILES,RORg inh,B2AR arrestin,VP16 counter,ELG1 DNA repair,TSHR antag
CC(Oc1ccc(F)cc1F)C(=O)NNC(=S)NCC1CCCO1 (stereo unspecified),11µM,n,u,n,n
O=C(O)/C=C/C(=O)Nc1ccc(O)cc1,n,n,n,n,n
O=C(NC(=S)NC(CO)c1ccccc1)c1ccc(F)cc1 (stereo unspecified),u,n,n,n,n
CCCCOC(=O)CSc1nc2ccccc2o1,n,n,n,n,n
CN(C)c1cnn(-c2ccccc2)c(=O)c1Cl,n,n,n,u,n
Cc1sc2ncnc(N3CCN(S(=O)(=O)c4ccc(F)cc4)CC3)c2c1C,n,n,22µM,u,n
Oc1c(Br)cc2oc3c(c2c1CNCc1ccccc1)CCCC3,u,n,u,n,n
Cc1csc(N(C(=O)c2cccc(S(=O)(=O)N3CCCC3)c2)c2ccccc2)n1,n,n,n,21µM,x
COc1ccc2nc(-c3ccccn3)[nH]c2c1,x,n,x,u,n
COc1ccc(-c2nc(-c3cccnc3)no2)cc1OC,n,n,n,u,n
OCCOCCN1CCN([C@@H](c2ccccc2)c2ccc(Cl)cc2)CC1,n,x,n,x,x
COc1ccc(-c2nnc3n2N=C(c2ccc(OC)c(OC)c2)CS3)c(OC)c1,n,x,n,x,x
Clc1ccc2ncnc(NCc3ccc4c(c3)OCO4)c2c1,u,x,7.94µM,x,x
O=C(CSc1cn(CCNC(=O)c2ccc3ccccc3c2)c2ccccc12)NCc1ccco1,n,n,n,23µM,n
COc1ccc(N2CCN(C(=O)COC(=O)CCc3ccccc3)CC2)cc1,x,n,x,n,n
CCCCc1ccc(NC(=S)N2CCN(c3ncccn3)CC2)cc1,4.47µM,n,u,u,n
COC(=O)c1ccc(C(/C=C/[C@@H](C)C(=O)NCc2ccccc2)NC(=O)OCc2ccccc2)cc1 (stereo partly specified),n,x,n,x,x
O=C(CCC(=O)Nc1ccc(Cl)cc1Cl)N/N=C/c1ccc([N+](=O)[O-])o1,u,n,16µM,u,n
Fc1cccc(COc2ccccc2C(=S)N2CCCC2)c1,11µM,n,n,n,n
Cc1c(NC(=O)c2cccc(NC(=O)COc3cccc(Br)c3)c2)c(=O)n(-c2ccccc2)n1C,x,n,x,23.1µM,n
CCN(CC)CCC(c1ccc(N(C)C)cc1)c1c(OC)cc(OC)c2c1OC(=O)CC2c1ccc(N(C)C)cc1 (stereo unspecified),n,x,n,x,x
C=C(C)COc1ccc(-c2[nH]ncc2Oc2ccc(OC)cc2)c(O)c1,12.6µM,n,u,n,n
COc1cc(OC)c(OC)cc1/C=C1/Cc2ccccc2C1=O,n,n,n,n,n
CCOC(=O)N1CCC(NC(=O)C2CCN(C(=O)c3cc4sccc4n3CC)CC2)CC1,u,n,u,23µM,n
O=C(N/N=C/c1ccc(-c2ccccc2[N+](=O)[O-])o1)c1cncc(Br)c1,6.3µM,n,5µM,u,n
SMILES,RORg inh,B2AR arrestin,VP16 counter,ELG1 DNA repair,TSHR antag
O=C(N/N=C/C=C\c1ccco1)c1cccs1,u,u,u,u,n
COc1cccc(-c2nc3ccccc3s2)c1,n,n,u,u,n
Cc1ccc(CCNC(=O)CCCn2nc(C)c3c(C)n(-c4ccc(C)cc4)nc3c2=O)cc1,n,n,n,n,n
CC(C)C[C@H](NC(=O)CN(C)C(=O)[C@H](Cc1ccccc1)NC(=O)[C@H](Cc1ccccc1)NC(=O)[C@H](CCC(N)=O)NC(=O)[C@H](CCC(N)=O)NC(=O)[C@@H]1CCCN1C(=O)[C@H](CCCCN)NC(=O)[C@@H]1CCCN1C(=O)[C@@H](N)CCCN=C(N)N)C(=O)N[C@@H](CCS(C)(=O)=O)C(N)=O,n,x,n,x,x
Cc1ccc(S(=O)(=O)N2CCCc3cc(NC(=O)c4c(F)cccc4F)ccc32)cc1,n,n,n,23µM,n
Fc1ccccc1-c1nc(-c2ccc(Br)o2)no1,n,n,n,u,n
O=C1C=C(NCCO)C(=O)c2cnccc21,3.55µM,x,6.31µM,x,x
Cc1ccc(NS(=O)(=O)c2cc(C(=O)Nc3cccc([N+](=O)[O-])c3)ccc2C)cc1,u,n,u,u,u
C/C(=C\C(=O)c1ccccc1)NNc1nc2ccccc2s1,7.94µM,n,u,u,n
c1ccc2c(Nc3ccc4c(c3)OCCO4)c3c(nc2c1)CCCC3,n,n,n,u,n
O=C(NCc1ccco1)c1cccc2c1C(=O)c1ccc(N3CCCC3)cc1S2(=O)=O,x,n,x,13µM,n
CCCCSc1nc2sc3c(c2c(=O)n1-c1ccc(C)cc1)CCN(C)C3,u,n,n,u,-74.0
CC(C)NC(=O)[C@@H]1C[C@H]1[C@@H](NC(=O)OCc1ccccc1)c1ccccc1,n,x,n,x,x
COc1ccccc1-c1nnc(NC(=O)c2ccc(S(=O)(=O)N3CCCC3)cc2)o1,0.71µM,n,0.89µM,n,n
COc1ccc2c(c1)O[C@@H](c1cccc(C(F)(F)F)c1)[C@H](OC(=O)Nc1ccc(C)c(Br)c1)C2=O,n,x,n,x,x
CC(C)N(Cc1ccccc1)C(=O)CN1C(=O)NC2(CCOc3ccccc32)C1=O (stereo unspecified),x,n,x,n,n
CSCc1nnc(NC(=O)c2ccc(S(=O)(=O)N(CC(C)C)CC(C)C)cc2)o1,0.28µM,n,0.63µM,n,n
Cc1ccc(NC(=S)N2CCC(N(C)CC3CCCO3)CC2)cc1 (stereo unspecified),n,n,n,n,n
CC(=O)Nc1cc(C)nn1-c1nc(C)cc(C)n1,u,n,n,n,n
CCC(c1nnc(SCC(=O)Nc2nnc(-c3ccccc3)o2)o1)N(C)C (stereo unspecified),12.6µM,n,u,n,n
Cn1cccc1/C=N/NC(=O)Cc1ccccc1,n,n,n,n,n
CC1CC(C)(C)NC(=S)N1CCCC(=O)NCc1ccccc1 (stereo unspecified),u,n,n,n,n
O=C1Nc2ccc3sc4ccccc4c3c2C1=O,u,n,n,n,n
CC(=O)OC[C@H]1O[C@@H](CCO/N=C2/[C@H]3O[C@@H]3[C@@H](O)[C@H]3[C@H]2CCn2c(=O)n(-c4ccccc4)c(=O)n23)C=C[C@@H]1OC(C)=O,n[10 µM],x,n[10 µM],x,x
Cn1c(O)c(N=Nc2ccccc2)c2ccccc21,n,n,n,n,n
SMILES,RORg inh,B2AR arrestin,VP16 counter,ELG1 DNA repair,TSHR antag
COc1cc(CCC(=O)Nc2ccc(C)c(S(=O)(=O)N(C)C)c2)cc(OC)c1OC,n,n,n,9.2µM,n
CCC1CCCCN1C(=O)CSc1nc2c([nH]c3ccccc32)c(=O)n1C (stereo unspecified),u,n,n,23.1µM,n
CC(C)CC(=O)NC(=S)Nc1ccc(N2CCOCC2)c(Cl)c1,7.9µM,n,u,u,n
CN(C)Cc1ccccc1Sc1cccc2ccccc12,10µM,n,14µM,n,n
ClCCl,n,x,n,x,x
Cc1cc(C)cc(NC(=S)NCc2cccnc2)c1,u,n,u,n,n
